Records with an inconclusive call do not appear. Active and inactive are the calls of the source. Calls follow the shape of the full dose curve.
assay: p53 small molecule agonists, cell-based qHTS assay with human liver microsomes: qHTS cell viability counter screen (AID 1963579); details: p53RE-bla HCT-116 viability, ATP luminescence, 16 h, HLM; series mostly up to 66 µM; activity change, negative = cytotoxicity: at the top concentration
Procedure, shortened: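 In this multiplexed counter screen, the reporter plates were subsequently treated with CellTiter-Glo so that cell viability, reflected by luminescence, could be recorded for p53RE-bla cells dosed 16 h with compounds under microsomal activation (HLM and NADPH).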
% is scaled to controls: 0 for no effect and ±100 for the full control effect; potency is read from the fitted curve at half-maximal effect.
Also: nearly all actives have a fitted effect of over 45% in size.

SMILES	activity change, negative = cytotoxicity	Potency
O=c1[nH]c2ccccc2n1CCCN1CCC(n2c(=O)[nH]c3cc(Cl)ccc32)CC1	14% [at 30.3 µM] (inactive)	
CCCN(CCC)CCc1c[nH]c2ccccc12	-0.0131% (inactive)	
CCOC(=O)C(SP(=S)(OC)OC)c1ccccc1 (stereo unspecified)	-6.67% (inactive)	
CCOP(=S)(OCC)SCS(=O)(=O)C(C)(C)C	-4.77% (inactive)	
O=NN(CCO)CCO	-1.02% (inactive)	
c1coc(-c2nc3ccccc3[nH]2)c1	-5.04% (inactive)	
CC1CCC(C(C)C)C(OC(=O)c2ccccc2N)C1 (stereo unspecified)		35.8 µM (active)
Cc1ccn2nc(S(=O)(=O)Nc3c(F)cccc3F)nc2n1	-1.22% (inactive)	
O=[N+]([O-])c1ccc(Cl)c(Cl)c1Cl	0.732% (inactive)	
CCOP(=S)(Oc1cnc(C(C)(C)C)nc1)OC(C)C (stereo unspecified)	8% (inactive)	
O=C1c2ccccc2C(=O)c2ccccc21	2.91% [at 13.5 µM] (inactive)	
C[C@H](N)[C@H](O)c1ccc(O)c(O)c1	-0.33% [at 30.3 µM] (inactive)	
CCN(CC)C(=S)[S-].CCN(CC)C(=S)[S-].[Zn+2]		3.21 µM (active)
CCCCN(N=O)C(=N)N[N+](=O)[O-]	-20.7% (inactive)	
CON(C)C(=O)Nc1ccc(Br)c(Cl)c1	-12.7% (inactive)	
CCOc1nc(C(Cl)(Cl)Cl)ns1	-0.25% (inactive)	
CC(=O)[O-].CC(=O)[O-].[Hg+2]		3.63 µM (active)
O=CCCl	-20.4% (inactive)	
CCCCOC(=O)c1ccccc1N	-18.6% (inactive)	
Nc1cc(Cl)ccc1Cl	5.25% (inactive)	
CCCN1CCC[C@@H]2Cc3nc(N)ncc3C[C@H]21	14.1% [at 30.3 µM] (inactive)	
CNC(=O)Oc1cccc(C(C)C)c1	-1.68% (inactive)	
CC(=O)OC(c1ccccc1)C(Cl)(Cl)Cl (stereo unspecified)	-4.6% (inactive)	
Oc1ccc2[nH]cc(CCCCN3CC=C(c4ccccc4)CC3)c2c1	6.91% [at 30.3 µM] (inactive)	
CC(=O)[O-].CC(=O)[O-].O.O.[Cd+2]	10.9% (inactive)	
NC(=O)CI	-3.52% (inactive)	
CCN(CC)c1nc(C)cc(OP(=S)(OC)OC)n1	11.1% (inactive)	
COC(=O)C(C)N(C(=O)Cc1ccccc1)c1c(C)cccc1C (stereo unspecified)	-7.96% (inactive)	
CCCSP(=O)(OCC)SCCC	-3.29% (inactive)	
OCCBr	0.976% (inactive)	

assay: p53 small molecule agonists, cell-based qHTS assay with rat liver microsomes: qHTS cell viability counter screen (AID 1963580); details: p53RE-bla HCT-116 + rat microsomes, ATP viability, 16 h; series mostly up to 66 µM; activity change, negative = cytotoxicity: at the top concentration
Procedure, shortened: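 Cytotoxicity counter screen: intracellular ATP measured by CellTiter-Glo luminescence in the same wells as the beta-lactamase reporter read, on HCT-116 p53RE-bla cells exposed 16 h at 37 C to compounds with rat liver microsomes and NADPH, each 0.5 mg/mL final.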

SMILES	activity change, negative = cytotoxicity	Potency
CCC(C)c1cc([N+](=O)[O-])cc([N+](=O)[O-])c1OC(=O)C=C(C)C (stereo unspecified)	16.1% (inactive)	
O=c1[nH]c2ccccc2n1CCCN1CCC(n2c(=O)[nH]c3cc(Cl)ccc32)CC1	6.71% [at 30.3 µM] (inactive)	
CCCN(CCC)CCc1c[nH]c2ccccc12	-2.74% (inactive)	
CCOC(=O)C(SP(=S)(OC)OC)c1ccccc1 (stereo unspecified)	1.3% (inactive)	
O=NN(CCO)CCO	2.96% (inactive)	
c1coc(-c2nc3ccccc3[nH]2)c1	1.79% (inactive)	
CC1CCC(C(C)C)C(OC(=O)c2ccccc2N)C1 (stereo unspecified)	-11.3% (inactive)	
O=[N+]([O-])c1ccc(Cl)c(Cl)c1Cl	7.88% (inactive)	
CCOP(=S)(Oc1cnc(C(C)(C)C)nc1)OC(C)C (stereo unspecified)	7.49% (inactive)	
O=C1c2ccccc2C(=O)c2ccccc21	1.32% [at 13.5 µM] (inactive)	
C[C@H](N)[C@H](O)c1ccc(O)c(O)c1	-4.36% [at 30.3 µM] (inactive)	
CCN(CC)C(=S)[S-].CCN(CC)C(=S)[S-].[Zn+2]		1.61 µM (active)
CCCCN(N=O)C(=N)N[N+](=O)[O-]	4.53% (inactive)	
CON(C)C(=O)Nc1ccc(Br)c(Cl)c1	0.995% (inactive)	
CCC1(C2=NCCN2)Cc2ccccc2O1 (stereo unspecified)	-2.13% [at 30.3 µM] (inactive)	
CCNC(=O)NC(=O)/C(C#N)=N/OC	-0.177% (inactive)	

SMILES	activity change, negative = cytotoxicity	Potency
CCOc1nc(C(Cl)(Cl)Cl)ns1	2.06% (inactive)	
CCCCOC(=O)c1ccccc1N	1.78% (inactive)	
Nc1cc(Cl)ccc1Cl	2.66% (inactive)	
CCCN1CCC[C@@H]2Cc3nc(N)ncc3C[C@H]21	-8.45% [at 30.3 µM] (inactive)	
CNC(=O)Oc1cccc(C(C)C)c1	-13.2% (inactive)	
CC(=O)OC(c1ccccc1)C(Cl)(Cl)Cl (stereo unspecified)	-9.1% (inactive)	
CC(C)C(Nc1ccc(C(F)(F)F)cc1Cl)C(=O)OC(C#N)c1cccc(Oc2ccccc2)c1 (stereo unspecified)	-14% (inactive)	
CCCCCCCCc1ccc(O)cc1		48.8 µM (active)
Oc1ccc2[nH]cc(CCCCN3CC=C(c4ccccc4)CC3)c2c1	-2.68% [at 30.3 µM] (inactive)	
CC(=O)[O-].CC(=O)[O-].O.O.[Cd+2]	-0.0859% (inactive)	
NC(=O)CI	-7.37% (inactive)	
CCN(CC)c1nc(C)cc(OP(=S)(OC)OC)n1	-1.58% (inactive)	
COC(=O)C(C)N(C(=O)Cc1ccccc1)c1c(C)cccc1C (stereo unspecified)	-8.82% (inactive)	
CCCSP(=O)(OCC)SCCC	9.26% (inactive)	
OCCBr	0.175% (inactive)	
